Results on one molecule are retold here after PubChem BioAssay (EPA / NIEHS).

Inconclusive results are not listed. Calls of active or inactive are those of the source. Rule for the calls, unless noted: active = hit-call score of the fitted dose curve at least 0.9, where 1 is the maximum; inactive = score below 0.9.

Experiment [1] in a line: CCTE_Mundy_HCI_Cortical_NOG_NeuriteLength: CCTE's Neurite Outgrowth Assay in rat cortical cells for Neurite Length, Mundy Lab (AID 2284213).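 Note: neurites imaged about 48 to 50 h after chemical exposure began.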 In short, it runs like this: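 First, rat primary cortical cells were plated and, 2 h later, given test chemical as a 1/10 dilution. Finally, βIII-tubulin immunostaining enabled automated imaging of neurite length.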
A short description of experiment [2]: CCTE_Mundy_HCI_Cortical_Synap_Neur_Matur_NeuriteSpotCountPerNeuron: CCTE's Synaptogenesis and Neurite Maturation Assay in rat cortical cells for Neurite Spot Count per Neuron Count, Mundy Lab (AID 2284215). In short, it runs like this: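 Read-out: neurite-associated synaptophysin puncta per neuron, imaged by high-content analysis after MAP2, synaptophysin and Hoechst staining. Rat primary cortical cultures, dosed DIV 7 through DIV 12; DMSO served as baseline.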

Experiment [3] can be described thus: CCTE_Mundy_HCI_Cortical_Synap_Neur_Matur_SynapseCount: CCTE's Synaptogenesis and Neurite Maturation Assay in rat cortical cells for Synapse Count, Mundy Lab (AID 2284218). In short, it runs like this:
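Read-out: synapse number per neuron, automated high-content imaging of fixed cells immunostained for MAP2 and synaptophysin plus Hoechst nuclei. Rat primary cortical cultures, AraC at DIV 5, chemical dosing DIV 7–12. Positive-direction fit relative to DMSO.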

A short description of experiment [4]: CCTE_Mundy_HCI_Cortical_Synap_Neur_Matur_NeuriteCount: CCTE's Synaptogenesis and Neurite Maturation Assay in rat cortical cells for Neurite Count, Mundy Lab (AID 2284222). An outline of the steps:
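Chemical exposure runs DIV 7–12 in rat cortical cultures, glia suppressed by AraC at DIV 5; measurement is at DIV 12. Imaging-derived neurite counts are fitted against DMSO baseline.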

The nature of experiment [5]: CCTE_Mundy_HCI_Cortical_Synap_Neur_Matur_CellBodySpotCount: CCTE's Synaptogenesis and Neurite Maturation Assay in rat cortical cells for Cell Body Spot Count, Mundy Lab (AID 2284223). In short, it runs like this: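 Read-out: cell body-associated synaptophysin puncta per neuron, imaged after MAP2, synaptophysin and Hoechst staining. Rat cortical cells, AraC DIV 5, chemical dosing DIV 7, fixation DIV 12. Activity fitted in positive direction relative to DMSO baseline.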

Experiment [6] in a line: CCTE_Mundy_HCI_hNP1_Pro_ResponderAvgInten: CCTE's Proliferation Assay in human neuroprogenitor cells, Mundy Lab (AID 2284224; active = hit-call score of the fitted dose curve at least 0.9, where 1 is the maximum;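 note: human neural progenitor cells hNP1 derived from WA09 embryonic stem cells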). In short, it runs like this: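 Human neuroprogenitors (hNP1, WA09 lineage) receive test chemical after 40 to 44 hours of attachment. A four-hour BrdU pulse begins twenty hours later, followed by fixation and high content imaging; signal is referenced to DMSO controls.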

The nature of experiment [7]: UKN2_HCS_IMR90_cell_viability: Viability Assessment in the University of Konstanz (UKN) Leist Lab Neural Crest Cell Migration Assay in human induced IMR90 Pluripotent Stem Cells (UKN2) (AID 2284233).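 Note: viability of neural crest cells differentiated from IMR90 iPSC measured by calcein-AM fluorescence imaging; cells exposed to compound for 24 h after a 24 h migration phase.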 An outline of the steps: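 cMINC format, iPSC-derived neural crest (IMR90); 24 h migration (EGF/FGF, N2-S), then 24 h toxicant. Calcein-AM/H-33342 stain 30 min; fluorescence intensity by HCS; DMSO-normalised, bidirectional fitting.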

A short description of experiment [8]: CCTE_Mundy_HCI_hNP1_Casp3_7: CCTE's Caspase-Glo 3/7 Assay in human neuroprogenitor cells for Apoptosis, Mundy Lab (AID 2284240). An outline of the steps:
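Neuroepithelial-lineage stem cells from WA09 embryonic cells were treated with chemicals after 40–44 h of culture. Twenty-four hours later, caspase-3/7 activation was detected luminescently after a 30 min room-temperature reagent step, with DMSO as baseline.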

A short description of experiment [9]: CCTE_Mundy_HCI_Cortical_Synap_Neur_Matur_NeuronCount: CCTE's Synaptogenesis and Neurite Maturation Assay in rat cortical cells for Neuron Count, Mundy Lab (AID 2284242; active = hit-call score of the fitted dose curve at least 0.9, where 1 is the maximum;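 note: hits reduce neuron count versus DMSO baseline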). In short, it runs like this:
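Rat cortical cultures; AraC DIV 5; chemical dosing + media change DIV 7 to DIV 12 (288.33 h readout). Fix, Hoechst, anti-MAP2/anti-synaptophysin immunostain; HCI neuron count vs DMSO baseline.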

Experiment [10] can be described thus: IUF_NPC2c_oligodendrocyte_migration_120hr: Leibniz Research Institute for Environmental Medicine (IUF) 120-hour Neural Progenitor Cell Migration Assay for Oligodendrocyte Migration (NPC2c) (AID 2284297).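 Note: O4-positive oligodendrocyte migration distance divided by radial glia migration distance.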 In short, it runs like this: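 hNPC spheres (GW 16-19 cortex), PDL/laminin, DMEM/F12 3:1 + 1% N2, 37C. Dosing day 0–5, half feed day 3, DMSO ≤0.1%. Fixed 120 h; O4 ICC + Hoechst, HCI. Readout: mean oligodendrocyte distance from sphere edge / radial glia distance.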

Experiment [11] can be described thus: IUF_NPC2a_radial_glia_migration_120hr: Leibniz Research Institute for Environmental Medicine (IUF) 120-hour Neural Progenitor Cell Migration Assay for Radial Glia Migration (NPC2a) (AID 2284298). An outline of the steps: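 Hoechst-stained nuclei imaged at 120 h; algorithm maps sphere core by densest nuclei, sets migration edge at density threshold, gives radial glia migration distance (um) per well vs DMSO. hNPC spheres (0.3 mm), PDL/laminin, DMEM/F12 3:1 + 1% N2.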

Experiment [12] can be described thus: IUF_NPC2a_radial_glia_migration_72hr: Leibniz Research Institute for Environmental Medicine (IUF) 72-hour Neural Progenitor Cell Migration Assay for Radial Glia Migration (NPC2a) (AID 2284299). In short, it runs like this: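 Readout: mean of four manual brightfield measurements of radial glia migration distance (um) at 72 h. hNPC spheres (0.3 mm) exposed to 7 compound concentrations plus solvent control on PDL/laminin, 37C, 5% CO2; activity fitted relative to DMSO.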

A short description of experiment [13]: IUF_NPC2b_neuronal_migration_120hr: Leibniz Research Institute for Environmental Medicine (IUF) 120-hour Neural Progenitor Cell Migration Assay for Neuron Migration (NPC2b) (AID 2284300). In short, it runs like this:
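hNPC spheres, PDL/laminin, DMEM:F12 3:1 + 1% N2, 37C/5% CO2; 7 concentrations + solvent control (DMSO ≤0.1%), 5 d exposure, half-feed day 3. Fix 120 h, TUBB3 ICC, HCI: mean neuron migration distance ÷ glia distance.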

Experiment [14] in a line: IUF_NPC3_neuronal_differentiation_120hr: Leibniz Research Institute for Environmental Medicine (IUF) 120-hour Neuronal Differentiation Assay (NPC3) (AID 2284301). In short, it runs like this:
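Neuronal differentiation of primary human neural progenitors measured by high-content imaging: percent TUBB3+ of Hoechst+ nuclei within migrated area at 120 h, seven-point serial dilution plus solvent control, gain or loss relative to DMSO.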

Experiment [15] in a line: IUF_NPC4_neurite_length_120hr: Leibniz Research Institute for Environmental Medicine (IUF) 120-hour Neuronal Morphology Assay for Neurite Length (NPC4) (AID 2284302). In short, it runs like this: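 Neurons from differentiating human fetal neural progenitor spheres are scored for average neurite length after five days of compound exposure. Fitting uses DMSO as negative control.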

Experiment [16] in a line: IUF_NPC4_neurite_area_120hr: Leibniz Research Institute for Environmental Medicine (IUF) 120-hour Neuronal Morphology Assay for Neurite Area (NPC4) (AID 2284305; active = hit-call score of the fitted dose curve at least 0.9, where 1 is the maximum). An outline of the steps:
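Endpoint at 120 h: automated imaging of TUBB3/Hoechst-stained differentiating human neural progenitor spheres, neurite area per neuron from skeletonization. DMSO solvent control, not above 0.1%, set the baseline; medium was half-replaced on day 3.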

Experiment [17] is described as follows: IUF_NPC2-5_cytotoxicity_72hr: Cytotoxicity Assessment at 72 hours in the Leibniz Research Institute for Environmental Medicine (IUF) Neural Progenitor Cell Migration and Differentiation Assay for Cytotoxicity (NPC2-5) (AID 2284306; active = hit-call score of the fitted dose curve at least 0.9, where 1 is the maximum;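 note: LDH release into supernatant measured by resorufin fluorescence marking membrane damage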). In short, it runs like this:
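Primary human neural progenitor spheres migrate and differentiate on laminin. Compound is present from the start of differentiation, with DMSO kept at or below 0.1%. At 72 h, supernatant LDH is quantified fluorometrically, with values fitted in the positive direction.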

Experiment [18] in a line: IUF_NPC2-5_cytotoxicity_120hr: Cytotoxicity Assessment at 120 hours in the Leibniz Research Institute for Environmental Medicine (IUF) Neural Progenitor Cell Migration and Differentiation Assay (NPC2-5) (AID 2284307; active = hit-call score of the fitted dose curve at least 0.9, where 1 is the maximum). An outline of the steps:
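hNPC spheres on PDL/laminin, N2 medium, 37C; 7 concs + solvent control, DMSO ≤0.1%; 5-day exposure, half medium changed day 3. LDH in supernatant at 120 h, resazurin→resorufin fluorescence, gain-of-signal.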

Experiment [19] in a line: IUF_NPC2-5_cell_number_120hr: Cell Number Assessment at 120 hours in the Leibniz Research Institute for Environmental Medicine (IUF) Neural Progenitor Cell Migration and Differentiation Assay (NPC2-5) (AID 2284308).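 Note: count of Hoechst-stained nuclei in migration zone around plated human neural progenitor spheres.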 In short, it runs like this: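 Hoechst-stained nuclei within the migration area were counted by automated high content imaging after 120 h. Single hNPC spheres differentiated on poly-D-lysine/laminin in DMEM/F12 (3:1) with 1% N2, compound present throughout, DMSO ≤0.1%.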

The nature of experiment [20]: IUF_NPC2-5_viability_120hr: Viability Assessment at 120 hours in the Leibniz Research Institute for Environmental Medicine (IUF) Neural Progenitor Cell Migration and Differentiation Assay (NPC2-5) (AID 2284312). An outline of the steps:
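Human fetal (GW 16-19) neural progenitor spheres of 0.3 mm were plated on poly-D-lysine/laminin in N2 differentiation medium and exposed from day 0 for 120 h, with half-medium refresh at day 3. Viability was read as alamar blue resazurin-to-resorufin fluorescence against DMSO.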

The nature of experiment [21]: IUF_NPC1_cytotoxicity_72hr: Cytotoxicity Assessment at 72 hours in the Leibniz Research Institute for Environmental Medicine (IUF) Neural Progenitor Cell Proliferation Assay (NPC1) (AID 2284332; active = hit-call score of the fitted dose curve at least 0.9, where 1 is the maximum;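 note: rising LDH signal means more cytotoxicity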). An outline of the steps: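 LDH in supernatant, resazurin→resorufin fluorescence (RFU), 72 h exposure, no re-dosing. Cells: primary hNPC spheres, one per well, EGF+FGF medium, 37C/5% CO2, pH 7.2-7.6. Fit: positive direction vs baseline and dynamic range.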

Experiment [22] in a line: CCTE_Mundy_HCI_iCellGluta_NOG_NeuronCount: CCTE's Neurite Outgrowth Assay in iCellGluta cells for Neuron Count, Mundy Lab (AID 2284340; active = hit-call score of the fitted dose curve at least 0.9, where 1 is the maximum;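 note: cells fixed about 48 h after compound addition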). In short, it runs like this: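 Neuron count read by automated high-content imaging of Hoechst 33342 and betaIII-tubulin/Alexa Fluor-488 labelling in human iPSC glutamatergic neurons. Activity fitted relative to DMSO.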
Experiment [23] is described as follows: CCTE_Mundy_HCI_iCellGluta_NOG_NeuriteCount: CCTE's Neurite Outgrowth Assay in iCellGluta cells for Neurite Count, Mundy Lab (AID 2284342; active = hit-call score of the fitted dose curve at least 0.9, where 1 is the maximum;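 note: chemical exposure about 48 hours starting 2 hours after plating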).

For orientation: AC50 means the concentration at which the activity in the assay is half-maximal.

With `CC(=O)[O-].[Tl+]`, the half-maximal activity concentration (AC50) in experiment [1] is 75.3 µM (active); in experiment [2] it was 24.4 µM (active); in experiment [3], 31.9 µM (active); in experiment [4], 25.3 µM (active); in experiment [5] it was 30.1 µM (active); in [7], 90 µM (active). For the same molecule, the AC50 was 15.4 µM (active) in experiment [9]; 59.4 µM (active) in [10]; 44.2 µM (active) in [11]; 62.7 µM (active) in experiment [12]; 33 µM (active) in experiment [13]; 50.1 µM (active) in experiment [14]. Besides, the half-maximal activity concentration (AC50) in experiment [15] is 34.6 µM (active); in [16] it was 30.9 µM (active); in experiment [19], 35.4 µM (active); in experiment [20], 21.6 µM (active); in [22], 31.3 µM (active); in experiment [23] it was 2.26 µM (active). Besides, the outcome in experiment [6], in experiment [8], in experiment [17], in [18] and in experiment [21] was inactive.
